PLC-beta3 inh: blocks human PLC-beta3 enzyme activity; Purified PLC-beta3, fluorogenic substrate, fluorescence; inhibition, % at 12.2 µM; AID 720704; actives 0.18% (n = 370,000); in the data active = inhibition above about 11%
LEDGF integ inh: blocks HIV-1 LEDGF/p75-dependent DNA integration; TR-FRET IN-LEDGF/p75 DNA integration, Eu/Cy5; inhibition, % at 3.7 µM; actives 0.64% (n = 370,000);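 active = inhibition above the screen-wide mean plus 3 SD, cut at about 13% in these data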;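 note: signal is the Cy5 over europium emission ratio at 671 and 618 nm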
UHRF1 binding: blocks human UHRF1 binding to methylated DNA; Q96T88; UHRF1 binding to methylated oligo, TR-FRET; inhibition, % at 4.4 µM; actives 0.75% (n = 370,000); AID 687016; in the data active = inhibition above about 21%;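 note: UHRF1 SRA domain binding a hemimethylated CpG hairpin DNA probe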
MBD2 DNA inh: MBD2-methylated oligo binding inhibition; TR-FRET, MBD2 binding to methylated oligonucleotide; inhibition, % at 4.4 µM; actives 0.31% (n = 370,000); AID 686964; in the data active = inhibition above about 13%
PLC-gamma1 inh: blocks human PLC-gamma1 enzyme activity; purified PLC-gamma1, fluorogenic substrate, fluorescence; P19174; actives 0.84% (n = 370,000); inhibition, % at 12.2 µM; in the data active = inhibition above about 9.5%
IN multimer up: counter-screen for LEDGF/p75 integration inhibitors: HIV-1 integrase multimerization activators. shares compounds with LEDGF integ inh. TR-FRET HIV-1 integrase multimerization, biochemical. activation, % at 7.7 µM. actives 17% (n = 2,000); in the data active = activation above about 8.9%
TRFRET interf: counter-screen for LEDGF/p75 integration inhibitors: TR-FRET optical interference. 2,000 tested, under 10 active. inhibition, % at 7.7 µM. TR-FRET optical interference counterscreen, HIV-1 IN multimerization. shares compounds with LEDGF integ inh. AID 1053135;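 active = inhibition above the mean over all tested compounds plus 3 SD, which no compound reached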
LEDGF integ conf: LEDGF/p75-dependent HIV-1 integration inhibition, confirmation; shares compounds with LEDGF integ inh; actives 36% (n = 2,000); TR-FRET LEDGF/p75-dependent HIV-1 integration, biochemical; AID 1053136; inhibition, % at 3.7 µM; in the data active = inhibition above about 14%
Of the large screens only hits and unclear results are named; the others gave an inactive call (follow-up assays come after a bar, where shown). Most compounds without a hit are left out; they make up all but 2.4% or so of the library.

Cc1cccc(NC(=O)COC(=O)[C@@H]2CCCN2C(=O)c2cccs2)c1	LEDGF integ inh 28 | IN multimer up inactive | TRFRET interf inactive | LEDGF integ conf inactive
CCCc1nc2ccc(C)cn2c1Cc1cccc(F)c1	none
Nn1cnnc1N/N=C/c1cccc(Cl)c1Cl	LEDGF integ inh 56.0 | IN multimer up inactive | TRFRET interf inactive | LEDGF integ conf inactive
CC(=O)Nc1ccc(-c2ccnc3c2CC(C(=O)Nc2ccc(Cl)c(C(F)(F)F)c2)O3)cc1 (stereo not drawn)	LEDGF integ inh 37.4 | IN multimer up inactive | TRFRET interf inactive | LEDGF integ conf inactive
COc1ccc(OC)c(NC(=O)COC(=O)C2CCC2)c1	none
Cc1cc(-c2cc(C)c(N)cc2C)c(C)cc1N	LEDGF integ inh 14 | IN multimer up inactive | TRFRET interf inactive | LEDGF integ conf inactive
Cc1cc(NS(=O)(=O)c2ccc(NC(=O)Cc3ccc(Cl)c(F)c3)cc2)no1	none
CC1OC(Nc2cccc3ccccc23)C(O)C(O)C1O (stereo not drawn)	LEDGF integ inh 36.3 | IN multimer up inactive | TRFRET interf inactive | LEDGF integ conf inactive
Cn1c(NC(=O)c2ccccc2)nc(Cc2ccccc2)c1Cc1ccccc1	LEDGF integ inh 25 | IN multimer up inactive | TRFRET interf inactive | LEDGF integ conf 27
O=C(O)c1ccc(NS(=O)(=O)c2ccc3c(c2)C2C=CCC2C(c2ccccc2F)N3)cc1 (stereo not drawn)	LEDGF integ inh 43 | IN multimer up 17 | TRFRET interf inactive | LEDGF integ conf 33
Cc1ccc(S(=O)(=O)N2CCOCC2)c2nsnc12	none
CCCCNS(=O)(=O)CC1NCc2ccc(C)cc21 (stereo not drawn)	none
O=C(N/C=C/c1ccco1)NCc1ccccc1	LEDGF integ inh 27.7, UHRF1 binding 22.6 | IN multimer up 14.4 | TRFRET interf inactive | LEDGF integ conf 44.1
O=S(=O)(NCC(Nc1ccc(Cl)cc1)c1ccccc1)c1ccccc1 (stereo not drawn)	none
Cc1cc(Cl)c(S(=O)(=O)NC(C(=O)O)C(C)C)cc1OCC(=O)NC1CCCCC1 (stereo not drawn)	none
Cc1ccccc1Cn1cc(COC(=O)NCC(C)C)nn1	none
CCOC(=O)c1oc2c(O)c(O)ccc2c(=O)c1-c1nncn1-c1ccccc1	LEDGF integ inh 45 | IN multimer up inactive | TRFRET interf inactive | LEDGF integ conf 40
O=C(c1ccc(=O)[nH]c1)N1CCN(S(=O)(=O)c2ccc3ccccc3c2)CC1	none
Cc1nnc(N/N=C/c2ccc(-c3ccc(Br)cc3)o2)n1N	LEDGF integ inh 49.3 | IN multimer up inactive | TRFRET interf inactive | LEDGF integ conf inactive
COc1ccc(CN2CCN(c3ncnc4scc(-c5ccc(F)cc5)c34)CC2)cc1	none
NS(=O)(=O)c1ccc(NC(=S)NC(=O)/C=C/c2ccco2)cc1	LEDGF integ inh 33.4 | IN multimer up 12.7 | TRFRET interf inactive | LEDGF integ conf 37.9
CCN(CC)C(=O)CC[C@@H]1CC[C@]2(CCCN(S(=O)(=O)c3ccccc3)C2)O1	none
C=CCN(C(=O)CNC(=O)c1ccco1)C(C(=O)NC1CCCCC1)c1ccccc1 (stereo not drawn)	none
COc1ccc(-c2csc(NC(=O)c3ccccc3OC)c2C(=O)O)cc1OC	none
O=C(c1cccc(C(=O)N2CCN(c3ccccc3F)CC2)c1)N1CCN(c2ccccc2F)CC1	none
COc1ccc(-c2cnc3c(NC=O)cc(-c4ccoc4)cn23)cc1OC	LEDGF integ inh 28 | IN multimer up inactive | TRFRET interf inactive | LEDGF integ conf inactive
C=CCn1c(N)c(C(=O)NCCC2=CCCCC2)sc1=S	LEDGF integ inh 19 | IN multimer up inactive | TRFRET interf inactive | LEDGF integ conf inactive
O=C(NC1CCCCC1)C(c1ccc2ncccc2c1)N(Cc1ccccc1)C(=O)c1cccs1 (stereo not drawn)	none
CCN=c1scc(C)n1/N=C/c1ccc(O)c(O)c1O	LEDGF integ inh 51.8 | IN multimer up 20.4 | TRFRET interf inactive | LEDGF integ conf 36.4
Oc1c(Cl)cc(Cl)cc1C=Nc1ccc(N2CCOCC2)cc1	none
COc1ccccc1/C=C/C(=O)NCC(=O)N/N=C/c1ccccc1	none
FC(F)(F)c1cc(CNC2CCC23CCC(c2ccccc2)CC3)ccc1Cl (stereo not drawn)	none
CCCn1c(NC(=O)c2ccccc2)nc(Cc2ccccc2)c1Cc1ccccc1	LEDGF integ inh 15 | IN multimer up inactive | TRFRET interf inactive | LEDGF integ conf 25
OC[C@H]1O[C@@H](c2nc(-c3ccc(CN4CCOCC4)cc3)no2)[C@H](O)[C@@H](O)[C@H]1O	LEDGF integ inh 15.5 | IN multimer up inactive | TRFRET interf inactive | LEDGF integ conf inactive
Cc1nc2c(nc1C)C(=O)c1ccccc1C2=O	none
O=S(=O)(c1ccc(NC(=S)N/N=C/c2ccc(O)c(O)c2)cc1)N1CCOCC1	LEDGF integ inh 18 | IN multimer up inactive | TRFRET interf inactive | LEDGF integ conf 14
CN(C)c1cc(Cl)c2nonc2c1N	LEDGF integ inh 26.3 | IN multimer up inactive | TRFRET interf inactive | LEDGF integ conf inactive
CCc1nc(SCC(=O)N2CCc3ccccc32)c2oc3ccccc3c2n1	LEDGF integ inh 14 | IN multimer up inactive | TRFRET interf inactive | LEDGF integ conf inactive
O=C(NCc1cccs1)C1CCCN1C(=O)NC1CCCCC1 (stereo not drawn)	none
COc1ccc(C(=O)NNC(=O)CCC(=O)NNC(=O)c2ccc(OC)cc2)cc1	none
COc1ccc(/C=N/Nc2nnc(C)n2N)cc1OC	LEDGF integ inh 48.2 | IN multimer up inactive | TRFRET interf inactive | LEDGF integ conf inactive
CC(C)(C)C(=O)/C=C/Nc1ccccc1O	LEDGF integ inh 15 | IN multimer up inactive | TRFRET interf inactive | LEDGF integ conf inactive
COC(=O)c1nc(-c2ccccc2)nc(-c2ccccc2)c1C(=O)OC	none
Cc1nnc(N/N=C/c2ccc(Br)cc2)n1N	LEDGF integ inh 46.6 | IN multimer up inactive | TRFRET interf inactive | LEDGF integ conf inactive
CCCCCCCCN1C(=O)[C@@H](CC(=O)NCCCC)C[C@@]2(C(=O)OC)C1=C[C@H](COCc1ccccc1)O[C@@H]2C	none
Cc1cccc(NC(=O)CC2SC(=NC3CCCCC3)NC2=O)c1 (stereo not drawn)	none
CCn1c(SCC(=O)OCc2ccccc2)nnc1-c1ccco1	LEDGF integ inh 19.0 | IN multimer up inactive | TRFRET interf inactive | LEDGF integ conf inactive

Compound activity: PubChem, The Scripps Research Institute Molecular Screening Center
